From publication PMC5540273 (PLoS ONE, 2017)

Tests used:
Conditions in all cases: concentration: 1 μM, replicates: in singlicate; n = 1
ULK2 = system: ULK2
ULK3 = system: ULK3
VEGFR2 = system: T1, VEGFR2
T1 construct: gene KDR

VPS34 = system: T2, VPS34
T2 construct: gene PIK3C3

VRK2 = system: VRK2
WEE1 = system: WEE1
WEE2 = system: WEE2
WNK1 = system: WNK1
WNK2 = system: WNK2
WNK3 = system: WNK3
WNK4 = system: WNK4
YANK1 = system: T3, YANK1
T3 construct: gene STK32A

YANK2 = system: T4, YANK2
T4 construct: gene STK32B

YANK3 = system: T5, YANK3
T5 construct: gene STK32C

YES = system: T6, YES
T6 construct: gene YES1

YSK1 = system: T7, YSK1
T7 construct: gene STK25

YSK4 = system: T8, YSK4
T8 construct: gene MAP3K19

ZAK = system: ZAK
ZAP70 = system: ZAP70
p38-alpha = system: T9, p38-alpha
T9 construct: gene MAPK14
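Further: KINOMEscan kinase panel screen.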

COc1ccc(NC(=O)c2ccc(-c3cc(-c4nnc(C)o4)ccc3C)cc2)cc1 [GW595885]
%Inh (ULK2): 0%
%Inh (ULK3): 24%
%Inh (VEGFR2): 0%
%Inh (VPS34): 0%
%Inh (VRK2): 25%
%Inh (WEE1): 0%
%Inh (WEE2): 2%
%Inh (WNK1): 0%
%Inh (WNK2): 1%
%Inh (WNK3): 25%
%Inh (WNK4): 34%
%Inh (YANK1): 16%
%Inh (YANK2): 7%
%Inh (YANK3): 0%
%Inh (YES): 16%
%Inh (YSK1): 0%
%Inh (YSK4): 34%
%Inh (ZAK): 2%
%Inh (ZAP70): 0%
%Inh (p38-alpha): 97.7%

O=C(Nc1ccccc1F)NC1CCN(c2ccnc(Nc3ccc(F)cc3)n2)C1 (centres unmarked) [GSK1379722]
%Inh (ULK2): 0%
%Inh (ULK3): 8%
%Inh (VEGFR2): 0%
%Inh (VPS34): 0%
%Inh (VRK2): 16%
%Inh (WEE1): 9%
%Inh (WEE2): 0%
%Inh (WNK1): 10%
%Inh (WNK2): 0%
%Inh (WNK3): 38%
%Inh (WNK4): 28%
%Inh (YANK1): 0%
%Inh (YANK2): 6%
%Inh (YANK3): 21%
%Inh (YES): 14%
%Inh (YSK1): 2%
%Inh (YSK4): 28%
%Inh (ZAK): 0%
%Inh (ZAP70): 0%
%Inh (p38-alpha): 6%

CS(=O)(=O)CCNCc1nc(-c2ccc3ncnc(Nc4ccc(OCc5cccc(F)c5)c(Cl)c4)c3c2)cs1.Cl [GW583340]
%Inh (ULK2): 0%
%Inh (ULK3): 0%
%Inh (VEGFR2): 1%
%Inh (VPS34): 0%
%Inh (VRK2): 0%
%Inh (WEE1): 9%
%Inh (WEE2): 0%
%Inh (WNK1): 4%
%Inh (WNK2): 9%
%Inh (WNK3): 18%
%Inh (WNK4): 0%
%Inh (YANK1): 0%
%Inh (YANK2): 0%
%Inh (YANK3): 0%
%Inh (YES): 3%
%Inh (YSK1): 0%
%Inh (YSK4): 17%
%Inh (ZAK): 91.6%
%Inh (ZAP70): 0%
%Inh (p38-alpha): 18%

Nc1n[nH]c2nnc(-c3ccccc3)cc12 [SB-517389]
%Inh (ULK2): 0%
%Inh (ULK3): 10%
%Inh (VEGFR2): 0%
%Inh (VPS34): 0%
%Inh (VRK2): 0%
%Inh (WEE1): 21%
%Inh (WEE2): 15%
%Inh (WNK1): 10%
%Inh (WNK2): 17%
%Inh (WNK3): 5%
%Inh (WNK4): 0%
%Inh (YANK1): 13%
%Inh (YANK2): 0%
%Inh (YANK3): 21%
%Inh (YES): 16%
%Inh (YSK1): 0%
%Inh (YSK4): 75%
%Inh (ZAK): 24%
%Inh (ZAP70): 0%
%Inh (p38-alpha): 0%

Cl.Cl.c1ccc(-c2cc3ccncc3cc2OC2CCNCC2)cc1 [GSK1122999]
%Inh (ULK2): 0%
%Inh (ULK3): 4%
%Inh (VEGFR2): 0%
%Inh (VPS34): 67%
%Inh (VRK2): 0%
%Inh (WEE1): 5%
%Inh (WEE2): 11%
%Inh (WNK1): 7%
%Inh (WNK2): 0%
%Inh (WNK3): 0%
%Inh (WNK4): 28%
%Inh (YANK1): 20%
%Inh (YANK2): 0%
%Inh (YANK3): 0%
%Inh (YES): 15%
%Inh (YSK1): 8%
%Inh (YSK4): 64%
%Inh (ZAK): 0%
%Inh (ZAP70): 0%
%Inh (p38-alpha): 4%

Cl.c1ccc(Cn2ccc3cc(Nc4ncnc5ccccc45)ccc32)cc1 [GW275568]
%Inh (ULK2): 0%
%Inh (ULK3): 9%
%Inh (VEGFR2): 16%
%Inh (VPS34): 0%
%Inh (VRK2): 0%
%Inh (WEE1): 12%
%Inh (WEE2): 14%
%Inh (WNK1): 5%
%Inh (WNK2): 18%
%Inh (WNK3): 27%
%Inh (WNK4): 6%
%Inh (YANK1): 18%
%Inh (YANK2): 0%
%Inh (YANK3): 0%
%Inh (YES): 15%
%Inh (YSK1): 7%
%Inh (YSK4): 4%
%Inh (ZAK): 6%
%Inh (ZAP70): 1%
%Inh (p38-alpha): 2%

Cc1ccc(C)c(NC(=O)NCCNc2ccnc(Nc3ccc(F)cc3)n2)c1 [GSK1379878]
%Inh (ULK2): 0%
%Inh (ULK3): 0%
%Inh (VEGFR2): 0%
%Inh (VPS34): 0%
%Inh (VRK2): 0%
%Inh (WEE1): 8%
%Inh (WEE2): 0%
%Inh (WNK1): 0%
%Inh (WNK2): 9%
%Inh (WNK3): 15%
%Inh (WNK4): 23%
%Inh (YANK1): 0%
%Inh (YANK2): 0%
%Inh (YANK3): 0%
%Inh (YES): 0%
%Inh (YSK1): 0%
%Inh (YSK4): 0%
%Inh (ZAK): 34%
%Inh (ZAP70): 0%
%Inh (p38-alpha): 6%

Cc1cc(N2CCC(NS(=O)(=O)c3ccc(F)cc3)CC2)nc(Nc2cccc(C#N)c2)n1.O=C(O)C(F)(F)F [GSK1653537]
%Inh (ULK2): 0%
%Inh (ULK3): 4%
%Inh (VEGFR2): 0%
%Inh (VPS34): 0%
%Inh (VRK2): 0%
%Inh (WEE1): 10%
%Inh (WEE2): 15%
%Inh (WNK1): 6%
%Inh (WNK2): 13%
%Inh (WNK3): 2%
%Inh (WNK4): 0%
%Inh (YANK1): 2%
%Inh (YANK2): 1%
%Inh (YANK3): 29%
%Inh (YES): 0%
%Inh (YSK1): 22%
%Inh (YSK4): 0%
%Inh (ZAK): 0%
%Inh (ZAP70): 0%
%Inh (p38-alpha): 0%

Cl.Cn1ccc(-c2cccc(Nc3ccnc4cc(-c5nccs5)ccc34)c2)n1 [GW525701]
%Inh (ULK2): 0%
%Inh (ULK3): 0%
%Inh (VEGFR2): 0%
%Inh (VPS34): 0%
%Inh (VRK2): 7%
%Inh (WEE1): 11%
%Inh (WEE2): 0%
%Inh (WNK1): 17%
%Inh (WNK2): 18%
%Inh (WNK3): 50%
%Inh (WNK4): 66%
%Inh (YANK1): 0%
%Inh (YANK2): 10%
%Inh (YANK3): 0%
%Inh (YES): 21%
%Inh (YSK1): 17%
%Inh (YSK4): 41%
%Inh (ZAK): 0%
%Inh (ZAP70): 74%
%Inh (p38-alpha): 9%

CC(=O)Nc1n[nH]c2ncc(-c3ccccc3)cc12 [SB-548492]
%Inh (ULK2): 35%
%Inh (ULK3): 30%
%Inh (VEGFR2): 18%
%Inh (VPS34): 7%
%Inh (VRK2): 0%
%Inh (WEE1): 0%
%Inh (WEE2): 20%
%Inh (WNK1): 0%
%Inh (WNK2): 0%
%Inh (WNK3): 0%
%Inh (WNK4): 30%
%Inh (YANK1): 0%
%Inh (YANK2): 0%
%Inh (YANK3): 0%
%Inh (YES): 0%
%Inh (YSK1): 0%
%Inh (YSK4): 31%
%Inh (ZAK): 31%
%Inh (ZAP70): 0%
%Inh (p38-alpha): 4%
